For 63 molecules, max activity results are on record in PubChem BioAssay AID1224921 (Broad Institute, 2016).

Out of some 1,400 compounds screened, about 350 (25%) were called active. Roughly 2% stayed inconclusive and do not appear here. Not all results are given here. Results with a measured potency or affinity are listed apart. A number with no mark means an inactive call. The rule behind the calls is not given here.

The nature of this assay: C. difficile growth inhibition, confirmation, 4-point retest (AID 1224921).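 Note: plate controls were DMSO wells for no effect and levofloxacin 16 µg/mL wells for full effect.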 The following applies: Clostridioides difficile clinical isolate growth, OD600, 24 h, stronger effect = lower value; at 30 µM unless noted.
As to `CCCC#Cc1ccc2c(c1)O[C@H](CN(C)Cc1ccncc1)[C@H](C)CN([C@H](C)CO)S2(=O)=O`, the max activity was 6.31%.
Then `C[C@@H]1CN([C@H](C)CO)C(=O)c2cccc(NC(=O)Nc3ccc4c(c3)OCO4)c2O[C@H]1CN(C)S(=O)(=O)c1ccc(Cl)cc1`, with -12.1% [at 8 µM]; and `CC(C)CC#Cc1ccc2c(c1)O[C@@H](CN(C)Cc1cccnc1)[C@H](C)CN([C@@H](C)CO)S2(=O)=O`, with 42%.
Consider `COc1ccccc1C#Cc1ccc2c(c1)O[C@H](CN(C)Cc1ccncc1)[C@@H](C)CN([C@@H](C)CO)S2(=O)=O`, for which the max activity is 48.6%.
On to `CCCNC(=O)N(C)C[C@@H]1Oc2cc(C#Cc3ccccn3)ccc2S(=O)(=O)N([C@@H](C)CO)C[C@H]1C`, for which the max activity was 9.97%.
Take `CO[C@H]1O[C@H](CO)[C@@H](OC(=O)Nc2ccc3c(c2)OCO3)[C@H](OC(=O)Nc2ccccc2)[C@H]1OC(=O)Nc1ccccc1`: the max activity was 10.7%.
The value for `CCC(=O)N[C@H]1C=C[C@@H](CC(=O)OC)O[C@@H]1CO` was -10.5%.
As to `CN1C(=O)c2cc(NC(=O)Cc3ccccc3)ccc2OC[C@H]2O[C@@H](CC(=O)NCC3CC3)CC[C@H]21`, the max activity is -7.83%.
`O=C(C[C@@H]1C[C@@H]2c3cc(NC(=O)Nc4ccc(C(F)(F)F)cc4)ccc3O[C@@H]2[C@H](CO)O1)NCc1ccc(Cl)cc1`: the max activity is 27.7%.
On to `CCC(=O)Nc1ccc2c(c1)OC[C@H](C)N(CC1CCCCC1)C[C@@H](C)[C@@H](OC)CN(C)C2=O`, for which the max activity is 8.81%.
Regarding `CCCN1[C@@H]2c3ccc(-c4ccc(F)cc4)c(=O)n3C[C@@H]2[C@@H](CO)[C@@H]1C(=O)N[C@@H](C)c1ccccc1`, the max activity was -8.45%.
On to `COc1ccccc1-c1ccc2c(c1)O[C@@H](CN(C)C(=O)c1ccccc1)[C@@H](C)CN([C@@H](C)CO)S2(=O)=O`, for which the max activity was 29.9%.
As to `COCC(=O)Nc1ccc2c(c1)OC[C@H](C)N(Cc1ccccc1)C[C@@H](C)[C@@H](OC)CN(C)C2=O`, the max activity was 5.39%.
The value for `CCCC(=O)Nc1ccc2c(c1)C(=O)N(C)C[C@H](OC)[C@@H](C)CN(S(=O)(=O)c1cn(C)cn1)[C@@H](C)CO2` was -11.7%; that for `C[C@H]1CCCCO[C@@H](CN(C)Cc2ccc(C(=O)O)cc2)[C@@H](C)CN([C@@H](C)CO)C(=O)c2cc(NC(=O)Nc3ccc4c(c3)OCO4)ccc2O1` was -7.43%; that for `CCC(=O)N(C)C[C@@H]1Oc2cc(C#CCC3CCCC3)ccc2S(=O)(=O)N([C@H](C)CO)C[C@H]1C` was 29.4%.
On to `COc1cc(O)c2c(c1)oc(=O)c1c3cc(O)c(O)cc3oc21`, for which the max activity is 14.5%.
The value for `CNC(=O)C[C@H]1CC[C@H]2[C@H](COc3ccc(NC(=O)c4ccccc4F)cc3C(=O)N2C)O1` was -13.3% [at 1.95 µM].
Consider `CNC(=O)C[C@@H]1CC[C@H]2[C@@H](COc3ccc(NC(=O)c4ccccc4F)cc3C(=O)N2C)O1`, for which the max activity was -11.2% [at 1.95 µM].
The value for `O=C(Nc1ccc2c(c1)OCO2)N[C@@H]1C=C[C@H](CC(=O)N2CCN(c3ccccc3)CC2)O[C@H]1CO` was 18.2%.
Consider `CO[C@@H]1CN(C)C(=O)c2ccc(NC(=O)c3ccc(F)cc3)cc2OC[C@H](C)N(C(=O)CN(C)C)C[C@@H]1C`, for which the max activity was -20.6% [at 1.95 µM].
For `CNC[C@H]1Oc2cc(-c3ccccc3F)ccc2S(=O)(=O)N([C@H](C)CO)C[C@H]1C`, the max activity is 25.6%.
Then `C[C@@H]1CN([C@H](C)CO)C(=O)Cc2cc(NC(=O)C3CC3)ccc2O[C@@H]1CN(C)Cc1ccc(-c2ccccc2)cc1`, with 43.1% [at 35 µM]; and `CC(C)C#Cc1ccc2c(c1)O[C@H](CN(C)Cc1ccncc1)[C@@H](C)CN([C@H](C)CO)S2(=O)=O`, with 51.9%.
On to `CO[C@H]1CN(C)C(=O)c2cc(NC(=O)Nc3ccccc3F)ccc2OC[C@@H](C)N(CC2CC2)C[C@@H]1C`, for which the max activity is -19.6% [at 1.95 µM].
Then `CO[C@@H]1CN(C)C(=O)c2ccc(NC(C)=O)cc2OC[C@@H](C)N(Cc2cccc(F)c2)C[C@@H]1C`, with 16.8%; and `CCS(=O)(=O)Nc1ccc2c(c1)C(=O)N(C)C[C@@H](OC)[C@H](C)CN(CC1CCCC1)[C@H](C)CO2`, with -10.9% [at 1.95 µM]; and `C[C@@H]1CN([C@H](C)CO)S(=O)(=O)c2ccc(C#CCC3CCCC3)cc2O[C@H]1CN(C)C(=O)CC1CC1`, with 15.9%.
On to `COc1cccc(NC(=O)N[C@H]2CC[C@H](CC(=O)Nc3ccc(-c4ccccc4)cc3)O[C@H]2CO)c1`, for which the max activity was 32.5%.
The value for `COc1cccc(-c2ccc3c(c2)O[C@@H](CN(C)Cc2cccnc2)[C@H](C)CN([C@H](C)CO)S3(=O)=O)c1` was 34.9%.
For the molecule `C[C@@H]1CN([C@H](C)CO)C(=O)c2cccc(NC(=O)c3nc4ccccc4s3)c2O[C@H]1CN(C)Cc1ccc2c(c1)OCO2`, the max activity is 20.2%.
With `O=C(C[C@H]1C[C@H]2c3cc(NC(=O)C4CCC4)ccc3O[C@H]2[C@H](CO)O1)NCCc1ccccc1`, the max activity was -11.7% [at 1.95 µM].
Then `CCC(=O)N1C[C@H](C)[C@H](OC)CN(C)C(=O)c2ccc(NC(=O)Nc3ccc(Cl)cc3)cc2OC[C@H]1C`, with 20%.
Then `Cc1ccccc1S(=O)(=O)NCC[C@H]1CC[C@H](NC(=O)Nc2cccc(Cl)c2)[C@H](CO)O1`, with 6.17% [at 35 µM].
With `CCC(=O)N[C@@H]1CC[C@@H](CC(=O)NCc2ccccc2F)O[C@@H]1CO`, the max activity is -13% [at 8 µM].
`CCC(=O)N[C@H]1CC[C@H](CC(=O)NCc2ccccc2F)O[C@H]1CO`: the max activity was -6.85% [at 0.5 µM].
On to `CCC(=O)N[C@@H]1CC[C@H](CC(=O)NCc2ccccc2F)O[C@@H]1CO`, for which the max activity is -16.5% [at 8 µM].
The value for `N#C[C@H]1[C@H](c2ccc(C#Cc3ccccc3F)cc2)[C@@H](CO)N1C(=O)C1CCC1` was 26.9%; that for `C[C@@H]1CN([C@H](C)CO)S(=O)(=O)c2ccc(C#CC3CCCCC3)cc2O[C@@H]1CN(C)Cc1cccnc1` was 42.2%; that for `CO[C@H]1CN(C)C(=O)c2ccc(NC(=O)c3ccc(F)cc3)cc2OC[C@H](C)N(C(=O)CN(C)C)C[C@@H]1C` was -12.9%.
Then `COc1ccccc1C#Cc1ccc2c(c1)O[C@@H](CN(C)Cc1cccnc1)[C@H](C)CN([C@H](C)CO)S2(=O)=O`, with 35.7%.
As to `O=C(C[C@H]1C[C@@H]2c3cc(NC(=O)Nc4ccc(C(F)(F)F)cc4)ccc3O[C@@H]2[C@H](CO)O1)NCc1ccc2c(c1)OCO2`, the max activity was 9.19%.
In the case of `C[C@@H]1CN([C@@H](C)CO)S(=O)(=O)c2ccc(C#CCC3CCCC3)cc2O[C@H]1CN(C)C(=O)c1ccccn1`, the max activity was 25.9%.
Then `CO[C@H]1CN(C)C(=O)c2ccc(NC(=O)C3CC3)cc2OC[C@@H](C)N(Cc2cccc(F)c2)C[C@H]1C`, with 15.9%; and `CO[C@H]1CN(C)C(=O)c2ccc(NC(=O)c3ccc(F)cc3)cc2OC[C@@H](C)N(C(=O)CN(C)C)C[C@@H]1C`, with -6.76% [at 0.5 µM]; and `C[C@H]1CN([C@@H](C)CO)S(=O)(=O)c2ccc(C#CC3CC3)cc2O[C@@H]1CN(C)Cc1cccnc1`, with 36.4%.
Then `COc1ccccc1C#Cc1ccc2c(c1)O[C@@H](CN(C)Cc1ccncc1)[C@H](C)CN([C@H](C)CO)S2(=O)=O`, with 34.5%; and `CO[C@@H]1CN(C)C(=O)c2cc(NC(C)=O)ccc2OC[C@@H](C)N(CCc2ccccc2)C[C@@H]1C`, with 18.4%; and `CO[C@@H]1CN(C)C(=O)c2ccc(NC(=O)c3nc4ccccc4s3)cc2OC[C@H](C)N(Cc2ccncc2)C[C@H]1C`, with 21.3%.
For the molecule `COc1ccc(NC(=O)Nc2ccc3c(c2)[C@H]2C[C@H](CC(=O)N4CCc5ccccc5C4)O[C@@H](CO)[C@H]2O3)cc1`, the max activity is -11.6% [at 0.5 µM].
Then `CCCC(=O)Nc1ccc2c(c1)OC[C@@H](C)N(C(=O)Cc1cccnc1)C[C@@H](C)[C@H](OC)CN(C)C2=O`, with -13.6% [at 1.95 µM].
Then `COCC(=O)N(C)C[C@@H]1Oc2cc(C#Cc3ccccc3)ccc2S(=O)(=O)N([C@@H](C)CO)C[C@@H]1C`, with 7.66%; and `CO[C@@H]1CN(C)C(=O)c2ccc(NC(=O)c3nc4ccccc4s3)cc2OC[C@@H](C)N(Cc2cccnc2)C[C@@H]1C`, with 29.5%; and `CO[C@H]1CN(C)C(=O)c2cc(NC(=O)c3ccccc3)ccc2OC[C@@H](C)N(C)C[C@H]1C`, with 10.4%.
Consider `Cc1ccc(S(=O)(=O)N2C[C@H](O)COC[C@H]3O[C@H](CC(=O)NCc4ccc(Cl)c(Cl)c4)CC[C@@H]32)cc1`, for which the max activity is 26.4% [at 8 µM].
Take `COc1ccc(S(=O)(=O)N2C[C@@H](O)COC[C@H]3O[C@H](CC(=O)NCc4ccc(Cl)c(Cl)c4)CC[C@@H]32)cc1`: the max activity is 33.9% [at 0.5 µM].
Then `Cc1ccc(S(=O)(=O)N2C[C@@H](O)COC[C@@H]3O[C@@H](CC(=O)NCC4CCCCC4)CC[C@H]32)cc1`, with 22.7% [at 8 µM].
Then `C[C@H](CO)N1C[C@H](C)[C@H](CN(C)Cc2cccnc2)Oc2cc(C#CC3CCCCC3)ccc2S1(=O)=O`, with 30.4%.
Turning to `C[C@@H]1CN([C@@H](C)CO)C(=O)Cc2cc(N(C)C)ccc2O[C@@H]1CN(C)Cc1ccc(-c2ccccc2)cc1`, the max activity was 57.8%.
The value for `C[C@@H]1CN([C@H](C)CO)C(=O)c2cc(-c3ccccc3)cnc2O[C@@H]1CN(C)Cc1ccccn1` was -13.1% [at 1.95 µM]; that for `O=C(C[C@@H]1C[C@@H]2c3cc(NC(=O)Nc4ccc(C(F)(F)F)cc4)ccc3O[C@@H]2[C@H](CO)O1)NCc1ccc2c(c1)OCO2` was 9.21% [at 1.95 µM].
The value for `CC(C)NC(=O)N[C@H]1CC[C@H](CC(=O)NCCCN(C)C)O[C@H]1CO` was -16.5% [at 1.95 µM].
Turning to `C[C@@H]1CN([C@H](C)CO)C(=O)c2c(c3ccccc3n2C)-c2ccccc2CO[C@@H]1CN(C)S(=O)(=O)c1cccc(F)c1`, the max activity was 42% [at 35 µM].
